Source: PubChem BioAssay (Tox21)
“And” between values parts separate entries of the source, which are not always exact repeats. Identical values can stand only once. Results filed as inconclusive are left out. Where a call stands in place of a potency, no number is given. The source made the active and inactive calls. Calls come from the whole dose curve.

These compounds were tested against Thyrotropin receptor (Homo sapiens) (UniProt P16473) (assay: qHTS assay to identify small molecule agonists of the thyroid stimulating hormone receptor (TSHR) signaling pathway (AID 1224843; note: nearly all actives have a fitted effect of over 45% in size)). Details: TSHR-HEK293 cells, cAMP HTRF, agonist mode, 30 min; series mostly up to 92.4 µM; activation: at the top concentration.
Excerpt: National Center for Advancing Translational Sciences [NCATS]
NIH Chemical Genomics Center [NCGC]
U.S. Environmental Protection Agency [EPA]
National Institutes of Environmental Health Sciences [NIEHS]
National Toxicology Program [NTP]
U.S. Food and Drug Administration [FDA]
TSHR is the receptor for thyrotropin (thyroid stimulating hormone or TSH), a member of the glycoprotein hormone family. TSH is released by the anterior pituitary gland and is the main regulator of thyroid gland growth and development. Upon binding circulating thyrotropin, a G-protein signal cascade activates adenylyl cyclase and […] cAMP concentration is increased. cAMP is a key second messenger involved extensively in cellular signal transduction pathways associated with the majority of G-protein coupled receptors (GPCRs). The activation of these GPCRs by neurotransmitters, lipids, nucleotides, peptides and hormones results in the activation or the inhibition of plasma membrane-bound adenylate cyclase through heterotrimeric G-proteins. A cell-based TSHR assay was used to screen the Tox21 10K library for compounds that can modulate TSHR in agonist mode.
Tox21 Assay Protocol Summary:
TSHR-Hek293 cells were dispensed at 800 cells/4uL/well in 1536-well white plates using a Multidrop dispenser. […] The plates were incubated at room temperature for 30 min. 2.5 ul/well of cAMP-d2 and 2.5ul/well of anti-cAMP-cryptate was added respectively into the assay plates using a Flying Reagent Dispenser. After 1 hr incubation at room temperature, the fluorescence intensity in the plates was measured using an Envision plate reader. Each test compound was measured at 15 concentrations and in triplicates.
Potency is the fitted concentration of half-maximal effect.

Thyrotropin receptor (Homo sapiens), sequence (P16473 whole entry, looked up): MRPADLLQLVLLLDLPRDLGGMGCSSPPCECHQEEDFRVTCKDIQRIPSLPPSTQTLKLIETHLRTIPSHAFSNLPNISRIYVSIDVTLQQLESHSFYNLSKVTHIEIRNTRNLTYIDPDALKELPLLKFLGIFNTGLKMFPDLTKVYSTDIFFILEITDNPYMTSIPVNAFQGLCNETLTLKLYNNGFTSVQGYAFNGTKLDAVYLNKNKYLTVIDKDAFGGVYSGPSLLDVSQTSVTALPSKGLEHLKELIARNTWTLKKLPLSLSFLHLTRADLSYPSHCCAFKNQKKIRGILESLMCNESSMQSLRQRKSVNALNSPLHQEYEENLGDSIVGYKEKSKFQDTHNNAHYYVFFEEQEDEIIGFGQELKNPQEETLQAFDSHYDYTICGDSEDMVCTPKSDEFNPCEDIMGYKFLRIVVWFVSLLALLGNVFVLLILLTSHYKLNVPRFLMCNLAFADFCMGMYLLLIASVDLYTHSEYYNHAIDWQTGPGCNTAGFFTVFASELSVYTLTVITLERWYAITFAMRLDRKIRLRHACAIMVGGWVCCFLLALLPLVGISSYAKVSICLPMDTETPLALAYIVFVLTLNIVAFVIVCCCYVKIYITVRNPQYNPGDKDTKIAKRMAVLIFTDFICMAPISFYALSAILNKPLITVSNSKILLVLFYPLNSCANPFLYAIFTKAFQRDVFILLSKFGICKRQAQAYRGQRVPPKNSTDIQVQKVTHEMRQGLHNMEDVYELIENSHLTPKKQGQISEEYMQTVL

Row | SMILES | activation | Potency
1 | CCC(=O)C(CC(C)N(C)C)(c1ccccc1)c1ccccc1 (configuration not stated) | -24.3% [at 42.5 µM] (inactive) | 
2 | COP(=O)(OC)C(O)C(Cl)(Cl)Cl (configuration not stated) |  | inactive
3 | O=C(O)C(Cl)(Cl)Cl |  | inactive
4 | CCCCCCCCCCCCCC[P+](CCCCCC)(CCCCCC)CCCCCC |  | inactive
5 | Nc1ccccc1 |  | inactive
6 | CCOP(=S)(OCC)Oc1ccc2c(C)c(Cl)c(=O)oc2c1 | -6.96% [at 42.5 µM] (inactive) | 
7 | CC[n+]1ccccc1 |  | inactive
8 | CC(=O)[O][Hg][c]1ccccc1 |  | 2.71 µM (active) and 770 nM (active) and 9.44 µM (active)
9 | CC[N+](CC)(CC)CC |  | inactive
10 | CN(C)[C@@H]1C(=O)C(C(N)=O)=C(O)[C@@]2(O)C(=O)C3=C(O)c4c(O)cccc4[C@@](C)(O)[C@H]3[C@H](O)[C@@H]12 |  | inactive
11 | Cc1cc(Cl)ccc1N |  | inactive
12 | C1CCC(NC2CCCCC2)CC1 |  | inactive
13 | O=C(O)c1nc(Cl)ccc1Cl |  | inactive
14 | CCCn1cc[n+](C)c1 |  | inactive
15 | C[N+](C)(C)Cc1ccccc1 |  | inactive
16 | C[C@]12CCC(=O)C=C1CC[C@@H]1[C@@H]2CC[C@]2(C)C(=O)CC[C@@H]12 |  | inactive
17 | Cc1cc(-c2ccc(N)c(C)c2)ccc1N |  | 1.35 µM (active)
18 | OCCOc1ccccc1 |  | inactive
19 | O=C(O)C(Cl)Cl |  | inactive

Row | SMILES | activation | Potency
20 | COc1ccc(N)cc1 |  | inactive
21 | Nc1ccc(Cl)cc1 |  | inactive
22 | C=CCOC(Cn1ccnc1)c1ccc(Cl)cc1Cl (configuration not stated) |  | inactive
23 | O=[N+]([O-])O |  | inactive
24 | CCCCCCCCCCCC(=O)O |  | inactive
25 | Nc1ccc(-c2ccc(N)c(Cl)c2)cc1Cl | -16.2% (inactive) | 
26 | CCCC[N+]1(C)CCCCC1 |  | inactive
27 | Cc1cc(Cl)ccc1OCC(=O)O |  | inactive
28 | O=C(O)CCl |  | inactive
29 | CCNc1nc(Cl)nc(NCC)n1 |  | inactive
30 | CCCC[n+]1ccccc1 |  | inactive
31 | CCCCCCCCn1cc[n+](C)c1 |  | inactive
32 | CC(Cl)(Cl)C(=O)O |  | inactive
33 | COCC(=O)N(c1c(C)cccc1C)C(C)C(=O)OC (configuration not stated) |  | inactive
34 | Nc1ccc(-c2ccc(N)cc2)cc1 | -18.7% [at 42.5 µM] (inactive) | 
35 | O=P1(N(CCCl)CCCl)NCCCO1 (configuration not stated) |  | inactive
36 | CCCCCCCCCCCCCCCCn1cc[n+](C)c1 |  | inactive
37 | CCC[N+]1(C)CCCCC1 |  | inactive
